From PubChem BioAssay (NCATS)
Results filed as inconclusive are left out. Calls of active or inactive are those of the source. Calls come from the whole dose curve; as a rule, active = well fitted curve in the direction sought with a large enough effect; inconclusive = small, poorly fitted or top-dose-only effect, or another doubt; inactive = no such curve, though single readings can be large; an effect the other way counts as inactive or inconclusive.

What was measured:
HACAT = assay: qHTS assay to identify novel small-molecules to repurpose for Merkel cell carcinoma treatment (AID 1296009); conditions: MCC and control cell lines, CellTiter-Glo viability, 72 h; at 44.8 µM (top of the series) unless noted; note: nearly all actives have a fitted effect of over 60% in size
How it was run: (§1)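 Luminescence from CellTiter-Glo, read 10 min after addition at room temperature, reported viability following a 72 hr, 37 degree celsius treatment with NPC or MIPE compounds in titration; values normalized to plate controls.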

NIH3T3 = assay: as above; conditions: MCC and control cell lines, CellTiter-Glo viability, 72 h; at 44.8 µM (top of the series) unless noted
How it was run: as §1

CAOV3 = assay: Primary qHTS to identify gynecologic anti-cancer compounds using libraries of approved drugs and bioactive compounds (AID 1345084); conditions: Gynecologic cancer cell panel viability, ATPlite luminescence, 48 h; series mostly up to 57.5 µM; note: % is set by controls: 0 for no effect and ±100 for the full control effect; nearly all actives have a fitted effect of over 55% in size
How it was run: (§2)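 Luminescence from the ATPlite ATP-monitoring reagent indicates viable cell number; lower signal means cytotoxicity. Cells received compound 16 h after seeding and were exposed for 48 h across five concentrations.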

Es-2 = assay: as above; conditions: Gynecologic cancer cell panel viability, ATPlite luminescence, 48 h; series mostly up to 57.5 µM
How it was run: as §2

OV90 = assay: as above; conditions: Gynecologic cancer cell panel viability, ATPlite luminescence, 48 h; series mostly up to 57.5 µM
How it was run: as §2

PA-1 = assay: as above; conditions: Gynecologic cancer cell panel viability, ATPlite luminescence, 48 h; series mostly up to 57.5 µM
How it was run: as §2

SKOV3 = assay: as above; conditions: Gynecologic cancer cell panel viability, ATPlite luminescence, 48 h; series mostly up to 57.5 µM
How it was run: as §2

Tov-21-G = assay: as above; conditions: Gynecologic cancer cell panel viability, ATPlite luminescence, 48 h; series mostly up to 57.5 µM
How it was run: as §2

Tov112D = assay: as above; conditions: Gynecologic cancer cell panel viability, ATPlite luminescence, 48 h; series mostly up to 57.5 µM
How it was run: as §2

C33A = assay: as above; conditions: Gynecologic cancer cell panel viability, ATPlite luminescence, 48 h; series mostly up to 57.5 µM
How it was run: as §2

CASKI = assay: as above; conditions: Gynecologic cancer cell panel viability, ATPlite luminescence, 48 h; series mostly up to 57.5 µM
How it was run: as §2

HeLa = assay: as above; conditions: Gynecologic cancer cell panel viability, ATPlite luminescence, 48 h; series mostly up to 57.5 µM
How it was run: as §2

Hek293T = assay: as above; conditions: Gynecologic cancer cell panel viability, ATPlite luminescence, 48 h, control line for the selectivity index; series mostly up to 57.5 µM
How it was run: as §2

JEG-3 = assay: as above; conditions: Gynecologic cancer cell panel viability, ATPlite luminescence, 48 h; series mostly up to 57.5 µM
How it was run: as §2

CC(=O)/C=C/[C@H]1[C@](C)(O)[C@@H](O)[C@H](O)C2C(C)(C)CCC[C@@]21C (stereo not given in full)
inactive: outcome (HACAT) | outcome (NIH3T3) | Potency (CAOV3) | Potency (Es-2) | Potency (OV90) | Potency (PA-1) | Potency (SKOV3) | Potency (Tov-21-G) | Potency (Tov112D)

C=CC(C)(CC/C=C(\C)C(=O)OC[C@H]1O[C@@H](OC(C)(C=C)CC/C=C(\C)C(=O)O[C@H]2[C@H](O)[C@@H](O)[C@H](OC(C)(C=C)CC/C=C(\C)C(=O)O)O[C@@H]2CO)[C@H](O)[C@@H](O)[C@@H]1O)O[C@@H]1O[C@H](CO)[C@@H](O)[C@H](O)[C@H]1O (stereo not given in full)
inactive: outcome (HACAT) inactive [at 9.27 µM] | activity change, negative = cytotoxicity (C33A) -1.99% [at 11.6 µM] | activity change, negative = cytotoxicity (CAOV3) -17.5% [at 11.6 µM] | activity change, negative = cytotoxicity (CASKI) -16.7% [at 11.6 µM] | activity change, negative = cytotoxicity (Es-2) -6.19% [at 11.6 µM] | activity change, negative = cytotoxicity (HeLa) 2.2% [at 11.6 µM] | activity change, negative = cytotoxicity (Hek293T) -1.07% [at 11.6 µM] | activity change, negative = cytotoxicity (JEG-3) -1.18% [at 11.6 µM] | activity change, negative = cytotoxicity (OV90) 2.45% [at 11.6 µM] | activity change, negative = cytotoxicity (PA-1) 1.36% [at 11.6 µM] | activity change, negative = cytotoxicity (SKOV3) 0.327% [at 11.6 µM] | activity change, negative = cytotoxicity (Tov-21-G) -2.47% [at 11.6 µM] | activity change, negative = cytotoxicity (Tov112D) 8.98% [at 11.6 µM]

C=C1CC[C@H]2[C@@](C)(CCC(O)[C@@]2(C)CO)[C@@H]1/C=C/C(=C\C(=O)O)C(=O)O (stereo not given in full)
inactive: outcome (HACAT) | Potency (C33A) | Potency (CAOV3) | outcome (CASKI) | Potency (Es-2) | Potency (HeLa) | Potency (Hek293T) | Potency (JEG-3) | Potency (OV90) | Potency (PA-1) | Potency (SKOV3) | Potency (Tov-21-G) | Potency (Tov112D)

CC12CC(c3ccoc3)OC(=O)C1CCC1(C)C2CCC(O)C1(C)O (stereo not given)
inactive: outcome (HACAT) | outcome (NIH3T3) | Potency (C33A) | outcome (CASKI) | Potency (Es-2) | Potency (HeLa) | Potency (Hek293T) | Potency (JEG-3) | Potency (OV90) | Potency (PA-1) | Potency (SKOV3) | Potency (Tov-21-G) | Potency (Tov112D)

N#Cc1cccc(-c2c[nH]c3ncnc(N4CCOCC4)c23)c1
inactive: outcome (HACAT) | outcome (NIH3T3) | Potency (CAOV3) | outcome (CASKI) | Potency (Es-2) | Potency (HeLa) | Potency (Hek293T) | Potency (JEG-3) | Potency (OV90) | Potency (PA-1) | Potency (SKOV3) | Potency (Tov-21-G) | Potency (Tov112D)

OC[C@H]1O[C@@H](OCCc2ccccc2)[C@H](O[C@@H]2OC[C@@H](O)[C@H](O)[C@H]2O)[C@@H](O)[C@@H]1O
inactive: outcome (HACAT) inactive [at 17.4 µM] | outcome (NIH3T3) inactive [at 17.4 µM] | Potency (C33A) | outcome (CASKI) | Potency (Es-2) | Potency (HeLa) | Potency (Hek293T) | Potency (JEG-3) | Potency (OV90) | Potency (PA-1) | Potency (SKOV3) | Potency (Tov-21-G) | Potency (Tov112D)

O=C(Nc1ccccc1)Nc1ccc(-c2ccc(C(=O)C3CCCC3C(=O)O)cc2)cc1 (stereo not given)
inactive: outcome (HACAT) | outcome (NIH3T3) | Potency (C33A) | outcome (CASKI) | Potency (Es-2) | Potency (HeLa) | Potency (Hek293T) | Potency (JEG-3) | Potency (OV90) | Potency (PA-1) | Potency (Tov-21-G) | Potency (Tov112D)

CC[C@H]1OC(=O)[C@H](C)C(=O)[C@H](C)[C@@H](OC2O[C@H](C)C[C@H](N(C)C)[C@H]2O)[C@@H](C)C[C@@H](C)C(=O)/C=C/[C@]1(C)O (stereo not given in full)
inactive: outcome (HACAT) inactive [at 17.4 µM] | outcome (NIH3T3) inactive [at 17.4 µM] | Potency (C33A) | outcome (CASKI) | Potency (Es-2) | Potency (HeLa) | Potency (Hek293T) | Potency (JEG-3) | Potency (OV90) | Potency (PA-1) | Potency (SKOV3) | Potency (Tov-21-G) | Potency (Tov112D)

C/C=C(\C)C(=O)OC[C@H]1O[C@H](O[C@H]2O[C@H](CO)[C@@H](O)[C@H](O)[C@H]2O[C@@H]2O[C@H](CO)[C@@H](O)[C@H](O)[C@H]2O)[C@H](O[C@@H]2O[C@H](CO)[C@@H](O)[C@H](O)[C@H]2O)[C@@H](O)[C@@H]1O
inactive: outcome (HACAT) inactive [at 17.4 µM] | outcome (NIH3T3) inactive [at 17.4 µM] | Potency (C33A) | outcome (CASKI) | Potency (Es-2) | Potency (HeLa) | Potency (Hek293T) | Potency (JEG-3) | Potency (OV90) | Potency (PA-1) | Potency (Tov-21-G) | Potency (Tov112D)

COC(=O)C1=CO[C@@H](O[C@@H]2O[C@H](CO)[C@@H](O)[C@H](O)[C@H]2O)C2C1CC(O)C2C (stereo not given in full)
inactive: outcome (HACAT) | Potency (C33A) | Potency (CAOV3) | outcome (CASKI) | Potency (Es-2) | Potency (HeLa) | Potency (Hek293T) | Potency (JEG-3) | Potency (OV90) | Potency (PA-1) | Potency (SKOV3) | Potency (Tov-21-G) | Potency (Tov112D)

Cc1onc(-c2ccccc2Cl)c1C(=O)N(C)c1ccc(Cl)cc1
inactive: outcome (HACAT) | outcome (NIH3T3) | Potency (C33A) | outcome (CASKI) | Potency (Es-2) | Potency (HeLa) | Potency (Hek293T) | Potency (JEG-3) | Potency (OV90) | Potency (SKOV3) | Potency (Tov-21-G) | Potency (Tov112D)

CN[C@H](CNC(=O)N1CCC[C@@H]([C@@H](OCCNC(=O)OC)c2cccc(Cl)c2)C1)C[C@H]1CCCOC1
inactive: outcome (HACAT) | outcome (NIH3T3) | Potency (C33A) | outcome (CASKI) | Potency (Es-2) | Potency (HeLa) | Potency (Hek293T) | Potency (JEG-3) | Potency (OV90) | Potency (PA-1) | Potency (SKOV3) | Potency (Tov-21-G) | Potency (Tov112D)

CC1=C(CO)CC(C(C)C2CCC3C4CC=C5CC(OC6OC(COC7OC(CO)C(O)C(O)C7O)C(O)C(O)C6O)CC(O)C5(C)C4CCC23C)OC1=O (stereo not given)
inactive: outcome (HACAT) inactive [at 17.4 µM] | outcome (NIH3T3) inactive [at 17.4 µM] | Potency (C33A) | outcome (CASKI) | Potency (Es-2) | Potency (HeLa) | Potency (Hek293T) | Potency (JEG-3) | Potency (OV90) | Potency (PA-1) | Potency (SKOV3) | Potency (Tov-21-G) | Potency (Tov112D)

CC1(O)CC(O)C2C(C(=O)O)=COC(OC3OC(CO)C(O)C(O)C3OC(=O)/C=C/c3ccc(O)cc3)C21 (stereo not given)
inactive: outcome (HACAT) inactive [at 17.4 µM] | outcome (NIH3T3) inactive [at 17.4 µM] | Potency (C33A) | outcome (CASKI) | Potency (Es-2) | Potency (HeLa) | Potency (Hek293T) | Potency (JEG-3) | Potency (OV90) | Potency (PA-1) | Potency (SKOV3) | Potency (Tov-21-G) | Potency (Tov112D)
